Screens as filed in PubChem.
rCAG RNA binder: r(CAG) repeat RNA binding; TO-PRO-1 dye displacement fluorescence; inhibition, % at 3 µM; hit rate 1.3% among 370,000;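 active = inhibition above the plate cutoff, the mean of all test compounds on that plate plus 3 SD, cut at about 35% in these data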;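 also: 0% = DMSO alone and 100% = 100 µM mitoxantrone as full dye displacement; higher means more dye released from RNA so lower well fluorescence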
bovine MsrA act: activators of bovine methionine sulfoxide reductase A; purified bovine MsrA, absorbance read-out; activation, % at 10.6 µM; hit rate 0.3% among 360,000; in the data active = activation above about 7.5%;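 also: 0% = vehicle and 100% = reference activator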
DAGLB inhibitor: diacylglycerol lipase beta (human) inhibition. inhibition, % at 5.17 µM. AID 504411. Q8NCG7. HEK293T DAGLB membrane lysate, EnzChek fluorogenic substrate. hit rate 0.059% among 340,000; in the data active = inhibition above about 34%;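 also: 0% = enzyme with vehicle and 100% = wells lacking enzyme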
Target sequence (Q8NCG7 whole entry, looked up): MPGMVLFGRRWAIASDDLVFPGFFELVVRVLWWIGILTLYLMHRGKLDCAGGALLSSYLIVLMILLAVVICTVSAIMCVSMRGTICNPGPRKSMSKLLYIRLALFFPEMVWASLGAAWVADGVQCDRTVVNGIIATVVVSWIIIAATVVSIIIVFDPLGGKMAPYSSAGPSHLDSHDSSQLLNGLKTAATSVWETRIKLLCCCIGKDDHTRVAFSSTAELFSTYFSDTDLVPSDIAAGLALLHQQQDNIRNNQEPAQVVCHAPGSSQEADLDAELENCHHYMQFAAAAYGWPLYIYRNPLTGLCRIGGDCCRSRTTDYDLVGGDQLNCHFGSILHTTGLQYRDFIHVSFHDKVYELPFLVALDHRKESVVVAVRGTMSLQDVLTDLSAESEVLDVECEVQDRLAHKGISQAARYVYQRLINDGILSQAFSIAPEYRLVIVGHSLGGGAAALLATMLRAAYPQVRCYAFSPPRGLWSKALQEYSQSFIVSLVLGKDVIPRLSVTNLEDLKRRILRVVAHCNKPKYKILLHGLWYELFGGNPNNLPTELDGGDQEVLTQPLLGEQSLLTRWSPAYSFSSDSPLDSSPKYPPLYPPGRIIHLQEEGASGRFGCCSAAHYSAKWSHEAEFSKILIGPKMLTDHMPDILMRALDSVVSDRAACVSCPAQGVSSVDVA
MsrA inhibitor: inhibits bovine methionine sulfoxide reductase A; hit rate 0.75% among 360,000; inhibition, % at 15.5 µM; purified bovine MsrA, absorbance read-out;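 also: 0% = vehicle wells with enzyme and 100% = reference inhibitor wells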
Pemphigus Ab inh: human desmoglein-3 autoantibody binding inhibition. DSG3-coupled beads, scFv-anti-DSG3-GFP binding, flow cytometry; hits give low values. binding (percent of control), % at 10 µM. hit rate 0.48% among 310,000;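 active = binding more than 3 SD below its plate's average and above zero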;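 also: hits lower antibody fragment binding to DSG3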
NadD block: NadD (S. aureus) enzyme inhibition. inhibition, % at 20 µM. AID 602399. purified NadD enzyme, colorimetric absorbance read-out. hit rate 0.78% among 360,000; in the data active = inhibition above about 26%
MsrA conf: bovine MsrA inhibition, confirmed. purified bovine MsrA, absorbance read-out. AID 651822. shares compounds with MsrA inhibitor. inhibition, % at 15.5 µM. hit rate 41% among 2,300;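 also: coupled to thioredoxin reductase with NADPH and selenocystamine and DMSO as substrate; 0% = vehicle only and 100% = full effect of reference inhibitor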
* hit, by the source's call; ? = inconclusive; . = not tested or not shown. Shown are actives, neighbours in structure and some others; about 3.2% of the full set was active somewhere. Rule as the data show it, unless noted: active = inhibition above about 4.5%; inactive = the rest.

SMILES	rCAG RNA binder	bovine MsrA act	DAGLB inhibitor	MsrA inhibitor	Pemphigus Ab inh	NadD block	MsrA conf
CC(=O)Oc1ccc2c(=O)c(/C=N/c3cc(=O)[nH]c(=S)[nH]3)coc2c1	12	-1	1	5.5*	94	1	4
CC(=O)C1=CCC(c2ccc(C)cc2)N(S(=O)(=O)c2ccc(Cl)cc2)C1 (stereo unspecified)	4	-3	.	1	.	-7	.
CSCCC(c1nc2ccccc2[nH]1)n1c(/C=C/c2ccc(Cl)cc2)nc2ccccc21 (stereo unspecified)	6	.	.	0	.	.	.
O=C(O)c1cc(-c2ccc(/C=N/N3C(=O)C4C5C=CC(C6CC56)C4C3=O)o2)ccc1Cl (stereo unspecified)	8	-4	1	5.4*	100	6	7.8*
Cc1cccc(N2CCN(C(=O)c3cccc(S(=O)(=O)N4CCCCC4)c3)CC2)c1C	1	-3	-5	-1	91	-2	.
CCCc1nc2c(=O)n(C)c(=O)nc-2n(C)n1	-4	2	-33	1	.	-1	.
CC(C)(C)c1ccc(/C=N/Nc2cccc(C(=O)O)c2)cc1	20	-1	3	1	98	-2	.
NS(=O)(=O)c1ccc(N=NN2CCCCC2)cc1	0	-5	-2	5.3*	104	-7	2
COc1cccc(C(O)c2nccn2Cc2ccccc2)c1OC (stereo unspecified)	-5	-2	-1	12*	?	-2	4
O=C(N/N=C/c1ccc2ncccc2c1)c1ccco1	9	-10	-3	5.2*	92	-4	3
O=C(N=Nc1c(O)[nH]c2ccccc12)c1ccc(CN2CCOCC2)cc1	1	2	2	6.1*	98	-7	3
CCOC(=O)c1c(NC(=O)/C=C/C(=O)O)sc(C)c1-c1ccc(F)cc1	32	-6	11	3	87	-3	.
COc1cc2c(cc1OC)-c1cc(Nc3ccccc3Br)nc(=O)n1CC2	1	-4	-1	7.5*	103	-2	5
c1csc(C2CCCN2c2nc3nonc3nc2NC2CC2)n1 (stereo unspecified)	-1	-5	3	5.7*	102	2	1
C=CCn1c(-c2csc(-c3ccccc3)n2)n[nH]c1=S	12	0	0	5.4*	102	13	3
COC1C(OC(=O)/C=C/C=C/C=C/C=C/C(=O)O)CCC2(CO2)C1C1(C)OC1CC=C(C)C (stereo unspecified) (tested in a mixture with another compound)	29	-5	-3	8.8*	111	8	12*
C(=N\n1cnnc1)/c1nc2ccccc2[nH]1	2	-3	1	4.9*	?	-2	2
NS(=O)(=O)c1ccc(N/N=C/c2ccccn2)c([N+](=O)[O-])c1	4	-13	5	5.9*	100	1	4
CC(C)Oc1ccc(C(=O)NC(=S)Nc2ccc(Cl)c(C(=O)O)c2)cc1	3	1	-2	0	96	-9	.
Cc1[nH]n(-c2ccc(Cl)cc2)c(=O)c1C(=O)c1ccccc1	9	-3	0	7.3*	99	-4	0
COc1cc(C(=O)N2CCC2(C)C(=O)NC(C)C)cc(OC)c1OC (stereo unspecified)	2	-2	.	-1	.	0	.
COCCNC(=O)/C(C#N)=C/C(C)=C/c1ccccc1	-1	-2	-2	6.0*	99	-2	3
Cc1ccc2c(c1)-c1c(cnn1CC(=O)NCCc1cccc(F)c1)CO2	2	.	.	.	.	.	.
Cc1ccc(-c2csc3nc(C)n(-n4c(C)ccc4C)c(=O)c23)o1	0	-3	-3	15*	109	1	12*
CC(=O)NC1C(=O)N(CCN2CCOCC2)c2ccc(Br)cc21 (stereo unspecified)	0	-6	10	0	96	9	.
SMILES	rCAG RNA binder	bovine MsrA act	DAGLB inhibitor	MsrA inhibitor	Pemphigus Ab inh	NadD block	MsrA conf
Cc1ccc2cc(NC(=O)C3(C)CCN3C(C)C)ccc2n1 (stereo unspecified)	0	5	.	1	.	4	.
CCSc1nc2sc3c(c2c(=O)n1-c1ccccc1)CCN(C(C)C)C3	4	-5	1	3	89	8	.
CCOC(=O)N1CCN(C(=O)c2ccc3nc4ccsc4c(=O)n3c2)CC1	-1	-3	-2	5.1*	108	-4	2
Cn1c(NC(=O)/C=C\c2ccccc2)cc(=O)n(C)c1=O	-2	-4	2	5.3*	99	-4	4
Cc1ccc(Sc2ccc([N+](=O)[O-])cc2[N+](=O)[O-])nc1	2	-2	-3	4.8*	106	-5	3
COc1cccc(C2C3=C(N=c4s/c(=C\c5ccc(O)cc5)c(=O)n42)c2ccccc2CC3)c1OC (stereo unspecified)	6	-7	0	1	.	14	.
COC(=O)c1cc(-c2cccc3ccccc23)c(=O)n2c1CCC2	1	.	.	.	.	.	.
CCc1nnc(NC(=O)/C=C/c2ccco2)s1	7	-8	3	6.8*	99	7	6.2*
NS(=O)(=O)c1ccc(N/N=C/c2ccc(O)cc2O)c([N+](=O)[O-])c1	16	-6	26	6.2*	81	-3	3
COc1cc(/C=N/NC(=O)c2ccc(CSc3nncn3C)cc2)cc(OC)c1O	-5	-10	-1	5.0*	105	-3	4
CCCCOCCCNC(=O)C[C@H]1C(=O)N(CCCOC)C2=CCCCC[C@]21C(=O)OC	-3	.	.	.	.	.	.
Cn1nnnc1SCC(=O)Nc1nc2c(F)c(F)c(F)cc2s1	5	-2	5	-1	.	-1	.
COc1ccc(C(=O)Nc2ccccc2C(=O)O)cc1Cl	7	-3	6	1	.	1	.
Cc1cc(=O)n2[nH]c(N)c(N=Nc3ccccc3)c2n1	6	-1	4	1	101	4	.
CC(=O)N=c1c(C#N)cc2c(=O)n3ccccc3nc2n1CCCOC(C)C	-1	-4	.	0	102	3	.
CCOC(=O)Cn1c(=NC(=O)C2COc3ccccc3O2)sc2cc(S(N)(=O)=O)ccc21 (stereo unspecified)	18	2	0	1	98	3	.
Cn1cnnc1SCc1ccc(C(=O)N/N=C/c2cccs2)cc1	-1	-7	-4	4.7*	102	-10	1
Cc1[nH]c2ccccc2c1/C=N/NC(N)=S	0	-3	3	5.8*	108	1	4.7*
CN(C)c1ccc(/C=N/Nc2cccc(C(=O)O)c2)cc1	5	-4	2	5.1*	91	-1	4
COc1ccc(/C=N/NC(=O)c2cccnc2)cc1COc1ccc([N+](=O)[O-])c(C)c1	11	-4	.	4.7*	95	-5	1
CC(NC(=O)c1ccc(=O)oc1)c1ccccc1 (stereo unspecified)	1	-5	2	7.2*	104	-2	7.4*
CC(C)C[C@H]1CNC(=S)N1CC1CCCN1C[C@H](Cc1ccc(O)cc1)N1C[C@H](Cc2ccccc2)N(CC2CCCCCC2)C1=S (stereo partly specified)	11	-2	-7	-1	96	22	.
CCOc1ccccc1-n1c(=S)sc2c(=O)n(-c3ccc(F)cc3)c(SCC(=O)O)nc21	25	-3	4	5.6*	102	0	2
